From PubChem BioAssay (Tox21)
Inconclusive results are not listed. Calls of active or inactive are those of the source. Calls come from the whole dose curve; as a rule, active = well fitted activation curve with a large enough effect in the signal ratio in the repeat runs (not every such curve was filed as active); inconclusive = weak or mixed curves; inactive = flat fitted curve, though single readings scatter; the % refers to the signal ratio.

Test: qHTS assay to identify small molecule agonists of the TGF-beta/Smad signaling pathway (AID 1346859)
Conditions: SBE-bla HEK293T, TGF-beta/Smad beta-lactamase reporter, 5 h; series mostly up to 76.8 µM; activation: at the top concentration
From the text: U.S. Tox21 Program National Center for Advancing Translational Sciences [NCATS] NIH Chemical Genomics Center [NCGC] U.S. Environmental Protection Agency [EPA] National Institutes of Environmental Health Sciences [NIEHS] National Toxicology Program [NTP] U.S. Food and Drug Administration [FDA] Tox21 Assay Overview: Transforming growth factor beta (TGF-beta) superfamily consists of a large number of structurally related dimeric proteins that act as hormones or local mediators in regulating a wide range of biological functions. This superfamily includes TGF-betas themselves, the bone morphogenetic proteins (BMPs) and the activins. These ligands induce oligomerization of serine/threonine receptor kinases and phosphorylate the cytoplasmic signaling molecules of Smad protein family. CellSensor SBE-bla HEK 293T cell line (Life Technologies, Carlsbad, CA), responsive to TGF-beta was used to screen Tox21 10K compound library for identification of agonists/antagonists of the Smad signaling pathway. This cell line contains a beta-lactamase reporter gene under control of the Smad binding element (SBE) stably integrated into HEK 293T cells.
Tox21 Assay Protocol Summary: SBE-bla HEK 293T cells were dispensed at 4,000/well in 6 uL of assay medium into black wall/clear-bottom 1536-well plates using a Multidrop Combi (ThermoFisher Scientific, Waltham, MA) dispenser. After the assay plates were incubated at 37 C and 5% CO2 for an overnight, 23 nL of compounds dissolved in DMSO, positive controls or DMSO only was transferred to the assay plate by a Pintool station (Kalypsys, San Diego, CA). The assay plates were incubated at 37 C and 5% CO2 for 5 hr. One uL of LiveBLAzer B/G FRET substrate (Life Technologies) was added using a Flying Reagent Dispenser (Aurora Discovery, San Diego, CA) and the plates were incubated at room temperature for 2 hr. Fluorescence intensity (405 nm excitation, 460 nm and 530 nm emissions) was measured using an Envision plate reader (PerkinElmer, Shelton, CT).
% is set by controls: 0 for no effect and ±100 for the full control effect.

| SMILES | activation |
| --- | --- |
| C[C@H]1C[C@H]2[C@@H]3CCC4=CC(=O)C=C[C@]4(C)[C@@]3(F)[C@@H](O)C[C@]2(C)[C@@]1(O)C(=O)COP(=O)(O)O | -0.611% (inactive) |
| CC(C(=O)O)c1ccc(/C=C2\CCCCC2=O)cc1 (stereo not given) | -6.45% [at 35.3 µM] (inactive) |
| C=C(C)C(=O)OCCCCCCCCCCOC(=O)C(=C)C | 0.156% (inactive) |
| O=C(O)c1cc(C(=O)O)cc([N+](=O)[O-])c1 | 2.06% (inactive) |
| CC(C)(C(=O)O)c1ccc(C(O)CCCN2CCC(C(O)(c3ccccc3)c3ccccc3)CC2)cc1 (stereo not given) | -2.16% [at 35.3 µM] (inactive) |
| O=C(O)c1c2ccccc2cc2ccccc12 | 5.09% (inactive) |
| O=C(O)c1cc(C(=O)O)c(C(=O)O)cc1C(=O)O | 0.936% (inactive) |
| COc1ccnc2c1CCCCC2S(=O)c1nc2ccccc2[nH]1 (stereo not given) | -0.681% [at 35.3 µM] (inactive) |
| C/C=C1\[C@H]2C=C(C)C[C@]1(N)c1ccc(=O)[nH]c1C2 | 1.16% [at 35.3 µM] (inactive) |
| C=Cc1ccc(C=C)cc1 | -2.69% (inactive) |
| COC(=O)C(C)(C)C | 2.65% (inactive) |
| CCCOC(C)=O | 3.03% (inactive) |
| Cc1cc(N)n(-c2ccccc2)n1 | -0.908% (inactive) |
| O=C1OC(=O)C2CC=CCC12 (stereo not given) | 1.21% (inactive) |
| CCOCCn1c(N2CCCN(C)CC2)nc2ccccc21 | -2.31% [at 35.3 µM] (inactive) |
| CCCc1nc(C)c2c(=O)[nH]c(-c3cc(S(=O)(=O)N4CCN(CC)CC4)ccc3OCC)nn12 | -7.23% [at 35.3 µM] (inactive) |
| CCCCC(CC)COCCC#N (stereo not given) | -2.29% (inactive) |
| NC(=O)c1cc[n+](CC2=C(C(=O)[O-])N3C(=O)[C@@H](NC(=O)Cc4cccs4)[C@H]3SC2)cc1 | 1.53% [at 35.3 µM] (inactive) |
| C[Si](C)(C)O[Si](C)(C)O[Si](C)(C)C | 0.289% (inactive) |
| NC(=O)c1ccccc1C(N)=O | 0.232% (inactive) |

| SMILES | activation |
| --- | --- |
| CC(C)(C)c1cc(C=O)cc(C(C)(C)C)c1O | 1.45% [at 35.3 µM] (inactive) |
| CCCC1CCOC(C)S1 (stereo not given) | 1.16% (inactive) |
| CCCC(=O)OCc1ccccc1 | 1.86% (inactive) |
| Nc1ccccc1Nc1ccccc1 | -7.72% (inactive) |
| C/C(=C(\CCO)SS/C(CCO)=C(\C)N(C=O)Cc1cnc(C)nc1N)N(C=O)Cc1cnc(C)nc1N | -2.74% [at 35.3 µM] (inactive) |
| CC1(C)[C@@H]2CC[C@]3(C2)[C@@H]1C(=O)CCC3(C)C | -0.284% (inactive) |
| C1CCN(CN2CCCCC2)CC1 | 2.83% (inactive) |
| [O-][n+]1ccc(Cl)cc1 | -1.53% (inactive) |
| O=C(O)c1ccccc1[N+](=O)[O-] | 0.0401% (inactive) |
| COC(=O)/C=C/C(C)=C\C=C\C(C)=C\C=C\C=C(C)\C=C\C=C(C)\C=C\C(=O)O | -1.57% (inactive) |
| CC(C)C[C@H](NC(=O)[C@H](Cc1ccccc1)NC(=O)c1cnccn1)B(O)O | 5.9% [at 35.3 µM] (inactive) |
| CCOc1cc(OCC)c(C(C)=O)cc1OCC | -14.3% (inactive) |
| C=CC(C)(O)CC/C=C(/C)CCC=C(C)C (stereo not given) | 1.53% (inactive) |
| CCC(=O)O[C@]1(C(=O)COC)[C@@H](C)C[C@H]2[C@@H]3CCC4=CC(=O)C=C[C@]4(C)C3(F)[C@@H](O)C[C@@]21C (stereo not given in full) | -5.4% [at 35.3 µM] (inactive) |
| CCCCCCCCOCCCN | 3.21% (inactive) |
| FC1(F)C(F)(F)C(F)(F)C2(F)C(F)(C1(F)F)C(F)(F)C(F)(F)C1(F)C(F)(F)C(F)(F)C(F)(F)C(F)(F)C12F (stereo not given) | -1.03% (inactive) |
| O=C(O)c1cccnc1Nc1cccc(C(F)(F)F)c1 | -5.16% [at 35.3 µM] (inactive) |
| FC(F)(Cl)C(F)(Cl)Cl | -0.0976% (inactive) |
| CCCCOC(=O)C(C)Oc1ccc(Oc2ccc(C(F)(F)F)cn2)cc1 (stereo not given) | -4.78% (inactive) |
| CCCCCCCCCCCCSCCOCCO | 1.59% [at 35.3 µM] (inactive) |
